From PubChem BioAssay AID1159580 (chemical genetic matrix, 2015)
The campaign covered roughly 5,500 compounds. About 2,000 (36%) were called active. Not shown: some 18% with an inconclusive outcome. Cut-off read from the data, not from the text of the source: active = normalized growth mostly below about 0.91 (no sharp cut-off); inconclusive = no clear call, values can overlap the other calls; inactive = mostly above about 0.92. This is one part of the list.

Experiment: chemical genetic growth profiling, strain panel (AID 1159580);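 note: tested at 20 µM; growth read once vehicle control cultures reached saturation at 30 °C; 1 = growth at the plate median or of vehicle wells; lower values mean less growth of the strain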
Conditions: growth OD

Measured: normalized growth

C=C1C(=O)O[C@@H]2C[C@@]3(C)CCC[C@H](C)C3=C[C@H]12
inactive: S. cerevisiae deletion strains, locus YJR043C, strain POL32, hits give low values 0.88 | S. cerevisiae deletion strains, locus YJR066W, strain TOR1, hits give low values 0.939 | S. cerevisiae deletion strains, locus YKL009W, strain mrt4, hits give low values 1.01 | S. cerevisiae deletion strains, locus YKL068W, hits give low values 0.946 | S. cerevisiae deletion strains, locus YKL190W, strain CNB1, hits give low values 0.934 | S. cerevisiae deletion strains, locus YLR058C, strain SHM2, hits give low values 0.898 | S. cerevisiae deletion strains, locus YLR102C, strain apc9, hits give low values 0.942 | S. cerevisiae deletion strains, locus YLR113W, strain HOG1, hits give low values 0.991 | S. cerevisiae deletion strains, locus YLR342W, strain FKS1 (second series), hits give low values 0.864 | S. cerevisiae deletion strains, locus YML032C, strain rad52, hits give low values 0.923 | S. cerevisiae deletion strains, locus YMR078C, strain ctf18, hits give low values 0.915 | S. cerevisiae deletion strains, locus YMR307W, strain GAS1, hits give low values 0.654 | S. cerevisiae deletion strains, locus YNL067W, strain RPL9B, hits give low values 0.896 | S. cerevisiae deletion strains, locus YNL183C, strain NPR1, hits give low values 0.959 | S. cerevisiae deletion strains, locus YNL250W, strain rad50, hits give low values 0.949 | S. cerevisiae deletion strains, locus YNL298W, strain CLA4, hits give low values 0.943 | S. cerevisiae deletion strains, locus YOL006C, strain TOP1, hits give low values 0.598 | S. cerevisiae deletion strains, locus YOL012C, strain htz1 0.342 | S. cerevisiae deletion strains, locus YOR061W, strain CKA2, hits give low values 0.925 | S. cerevisiae deletion strains, locus YOR136W, strain idh2, hits give low values 0.942 | S. cerevisiae deletion strains, locus YOR231W, strain MKK1, hits give low values 1.01 | S. cerevisiae deletion strains, locus YOR316C, strain cot1, hits give low values 0.939 | S. cerevisiae deletion strains, locus YPL256C, strain CLN2, hits give low values 0.949 | S. cerevisiae deletion strains, locus YPR141C, strain kar3, hits give low values 0.926 | S. cerevisiae deletion strains, strain wtn01, hits give low values 0.909
active: S. cerevisiae deletion strains, locus YKL085W, strain MDH1 (second series), hits give low values 0.909 | S. cerevisiae deletion strains, locus YKL085W, strain MDH1, hits give low values 0.909 | S. cerevisiae deletion strains, locus YKL160W, strain elf1, hits give low values 0.78 | S. cerevisiae deletion strains, locus YKR001C, strain vps1, hits give low values 0.496 | S. cerevisiae deletion strains, locus YKR026C, strain gcn3, hits give low values 0.893 | S. cerevisiae deletion strains, locus YKR091W, strain srl3, hits give low values 0.913 | S. cerevisiae deletion strains, locus YLL001W, strain dnm1, hits give low values 0.842 | S. cerevisiae deletion strains, locus YLL026W, hits give low values 0.869 | S. cerevisiae deletion strains, locus YLL041C, strain sdh2, hits give low values 0.888 | S. cerevisiae deletion strains, locus YLR027C, strain aat2, hits give low values 0.827 | S. cerevisiae deletion strains, locus YLR039C, strain RIC1, hits give low values 0.221 | S. cerevisiae deletion strains, locus YLR221C, strain rsa3, hits give low values 0.751 | S. cerevisiae deletion strains, locus YLR258W, strain gsy2, hits give low values 0.819 | S. cerevisiae deletion strains, locus YLR262C, strain YPT6 (second series), hits give low values 0.259 | S. cerevisiae deletion strains, locus YLR262C, strain YPT6, hits give low values 0.268 | S. cerevisiae deletion strains, locus YLR268W, strain sec22, hits give low values 0.668 | S. cerevisiae deletion strains, locus YLR320W, strain mms22, hits give low values 0.597 | S. cerevisiae deletion strains, locus YLR330W, strain CHS5, hits give low values 0.848 | S. cerevisiae deletion strains, locus YLR342W, strain FKS1, hits give low values 0.885 | S. cerevisiae deletion strains, locus YLR357W, strain rsc2, hits give low values 0.662 | S. cerevisiae deletion strains, locus YLR370C, strain arc18, hits give low values 0.899 | S. cerevisiae deletion strains, locus YLR371W, strain rom2, hits give low values 0.646 | S. cerevisiae deletion strains, locus YLR384C, strain iki3, hits give low values 0.87 | S. cerevisiae deletion strains, locus YLR418C, strain cdc73, hits give low values 0.31 | S. cerevisiae deletion strains, locus YML016C, strain PPZ1, hits give low values 0.85 | S. cerevisiae deletion strains, locus YML120C, strain ndi1, hits give low values 0.818 | S. cerevisiae deletion strains, locus YML124C, strain tub3, hits give low values 0.896 | S. cerevisiae deletion strains, locus YMR058W, strain fet3, hits give low values 0.8 | S. cerevisiae deletion strains, locus YMR125W, strain sto1, hits give low values 0.669 | S. cerevisiae deletion strains, locus YMR129W, hits give low values 0.847 | S. cerevisiae deletion strains, locus YMR205C, strain PFK2, hits give low values 0.653 | S. cerevisiae deletion strains, locus YMR223W, strain ubp8, hits give low values 0.815 | S. cerevisiae deletion strains, locus YMR231W, strain pep5, hits give low values 0.859 | S. cerevisiae deletion strains, locus YNL071W, strain lat1, hits give low values 0.377 | S. cerevisiae deletion strains, locus YNL153C, strain GIM3, hits give low values 0.868 | S. cerevisiae deletion strains, locus YNL209W, strain ssb2, hits give low values 0.902 | S. cerevisiae deletion strains, locus YNL233W, strain BNI4, hits give low values 0.828 | S. cerevisiae deletion strains, locus YNL248C, strain rpa49, hits give low values 0.617 | S. cerevisiae deletion strains, locus YNL271C, strain bni1, hits give low values 0.855 | S. cerevisiae deletion strains, locus YNL307C, strain MCK1, hits give low values 0.737 | S. cerevisiae deletion strains, locus YNL322C, strain KRE1 (second series), hits give low values 0.902 | S. cerevisiae deletion strains, locus YNR049C, strain mso1, hits give low values 0.903 | S. cerevisiae deletion strains, locus YNR052C, strain pop2, hits give low values 0.875 | S. cerevisiae deletion strains, locus YOL147C, strain pex11, hits give low values 0.921 | S. cerevisiae deletion strains, locus YOR001W, strain rrp6, hits give low values 0.807 | S. cerevisiae deletion strains, locus YOR069W, strain VPS5, hits give low values 0.915 | S. cerevisiae deletion strains, locus YOR070C, strain gyp1, hits give low values 0.856 | S. cerevisiae deletion strains, locus YOR080W, strain dia2, hits give low values 0.908 | S. cerevisiae deletion strains, locus YOR083W, strain WHI5, hits give low values 0.82 | S. cerevisiae deletion strains, locus YOR106W, strain vam3, hits give low values 0.752 | S. cerevisiae deletion strains, locus YOR144C, strain elg1, hits give low values 0.927 | S. cerevisiae deletion strains, locus YOR184W, strain ser1, hits give low values 0.577 | S. cerevisiae deletion strains, locus YOR265W, strain rbl2, hits give low values 0.883 | S. cerevisiae deletion strains, locus YOR270C, strain vph1, hits give low values 0.583 | S. cerevisiae deletion strains, locus YOR290C, strain snf2, hits give low values 0.785 | S. cerevisiae deletion strains, locus YPL051W, strain arl3, hits give low values 0.73 | S. cerevisiae deletion strains, locus YPL055C, strain LGE1, hits give low values 0.722 | S. cerevisiae deletion strains, locus YPL078C, strain atp4, hits give low values 0.791 | S. cerevisiae deletion strains, locus YPL106C, strain sse1, hits give low values 0.521 | S. cerevisiae deletion strains, locus YPL240C, strain hsp82, hits give low values 0.825 | S. cerevisiae deletion strains, locus YPR119W, strain clb2, hits give low values 0.907 | S. cerevisiae deletion strains, locus YPR163C, strain tif3, hits give low values 0.749 | S. cerevisiae deletion strains, locus YPR167C, strain met16, hits give low values 0.899 | S. cerevisiae strains, strain wild type, hits give low values 0.882
